Data published in publication PMC7819943, “Rice protein-binding microarrays: a tool to detect cis-acting elements near promoter regions in rice”.
Whole data set: some 68,000 sequences, median “fluorescence intensity (a.u.)” near 9,100, cut for the highest 2% near 16,000. The list comes from a sample in which the highest values are over-represented; it also holds similar and randomly drawn sequences.

These sequences were tested against OsWRKY34 (Oryza sativa, UniProt Q0JBA9 1-250) (assay: protein-binding microarray (RPBM); PBS, 2% BSA, 51.3 ng/ul salmon testes DNA, 50 uM zinc acetate, 200 nM TF, 25 C, 1 h; high values mean tight binding). Conditions: protein: recombinant; tags: N-terminal polyhistidine and DsRed monomer fusion (pET32a); label: CyDye5-dUTP incorporated in the synthesized complementary strand; 3' TTTTT single-stranded linker to array surface; dsDNA, one strand shown.
OsWRKY34, sequence (Q0JBA9 entry or part of it): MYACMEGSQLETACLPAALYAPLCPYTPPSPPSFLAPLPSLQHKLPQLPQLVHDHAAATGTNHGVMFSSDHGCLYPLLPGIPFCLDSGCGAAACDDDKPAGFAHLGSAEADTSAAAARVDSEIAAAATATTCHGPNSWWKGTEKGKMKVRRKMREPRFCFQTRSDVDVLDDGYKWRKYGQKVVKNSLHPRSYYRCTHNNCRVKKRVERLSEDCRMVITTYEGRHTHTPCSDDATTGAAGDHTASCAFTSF
In short: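 An Axon 4000B scanner gave the binding signal as per-feature fluorescence intensity in arbitrary units. This followed washing of a custom Agilent array that had been incubated for 1 h at 25 °C with 200 nM protein in PBS, 2% BSA, salmon testes DNA and 50 µM zinc acetate. The proteins were transcription factors fused at the N-terminus to polyhistidine and DsRed, expressed in E. coli BL21-CodonPlus and purified on Ni–NTA.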
For “CCCAGGTAGGATATGTGTATGTGTTTATATGGGTGAGTCTCGGAGTCACCTAGTGCAG”, the binding signal was 9300 fluorescence intensity (a.u.). “TATTTTCCTACCATTTGATTTATTGTTAAATATACTTTTTCGGAGTCACCTAGTGCAG” was tested, and the binding signal was 10200 fluorescence intensity (a.u.). For “ATTCTGTTGCGTCATCATGTTCCTGTCTACAGAGCTATACCGGAGTCACCTAGTGCAG”, the binding signal was 8840 fluorescence intensity (a.u.). With “GGTTTGGAGGCGGAGGTGGCGCTGGAGGAGGCGGCGGTCTCGGAGTCACCTAGTGCAG” the binding signal was 9970 fluorescence intensity (a.u.). With “TATATATATATATATATATATATATATATATATGGAGTATCGGAGTCACCTAGTGCAG” the binding signal was 24600 fluorescence intensity (a.u.). For “AAAAAGTCAACGGCGTCATATATTAAAATATGGAGAGAGTCGGAGTCACCTAGTGCAG”, the binding signal was 8150 fluorescence intensity (a.u.). In the case of “TTGACACCGTTGACTTTTTAGCACATGTTTGACCGTTCGTCGGAGTCACCTAGTGCAG”, the binding signal is reported as 35800 fluorescence intensity (a.u.). With “GTGCCACTCTGTCTCTTCCGTCCATAGCGCCGTCGTCTTCCGGAGTCACCTAGTGCAG” the binding signal was 17300 fluorescence intensity (a.u.). “GACTATGCGCGCTATATAAAGGATCACATTATCTCATACTCGGAGTCACCTAGTGCAG” was tested, and the binding signal was 8930 fluorescence intensity (a.u.). “TTACACATTTCTTTTTCATCACTGCTGATATGTTATCCTTCGGAGTCACCTAGTGCAG” was tested, and the binding signal was 9940 fluorescence intensity (a.u.). With “TCCAGAAGACACCCGCCTGCTCCACTGCCGTTCCTGTCGACGGAGTCACCTAGTGCAG” the binding signal was 9120 fluorescence intensity (a.u.). “GTACGCAACTTGTCCGCAGCCGCGACCCCGACCCGACCCGCGGAGTCACCTAGTGCAG” was tested, and the binding signal was 8200 fluorescence intensity (a.u.). With “TCTCCTCACCGGCCCCTCTTCCCCTTCGATTCTGGCGGCTCGGAGTCACCTAGTGCAG” the binding signal was 8880 fluorescence intensity (a.u.). With “CCCTATCGAACGACCACCGAAACCATCATCATTCATCACCCGGAGTCACCTAGTGCAG” the binding signal was 9470 fluorescence intensity (a.u.). With “CCATCCCGCCGCCACCGCCGCCGCCGCCGCCTCATCCTCCCGGAGTCACCTAGTGCAG” the binding signal was 9300 fluorescence intensity (a.u.). “AGGATCGAGGAATTCAGTTAAGCAAAAATATTTATACATGCGGAGTCACCTAGTGCAG” was tested, and the binding signal was 47600 fluorescence intensity (a.u.). For “TGTTTGCACTTCATTCCATTCCATTCCACCTCCACTGCTTCGGAGTCACCTAGTGCAG”, the binding signal was 8390 fluorescence intensity (a.u.). “TTACTCCTGGACCAGCATTGCTACAACTATCATTTTCTCCCGGAGTCACCTAGTGCAG” was tested, and the binding signal was 9840 fluorescence intensity (a.u.). With “GGGTTATTCTTTGCATGATATTTGACGTTTTTTCTCGCTGCGGAGTCACCTAGTGCAG” the binding signal was 9920 fluorescence intensity (a.u.). With “TGCACACATGCACACACGCGCGCGCTGCTGCTGCTGCTGACGGAGTCACCTAGTGCAG” the binding signal was 8160 fluorescence intensity (a.u.). In the case of “GATCTCTTGCAGCTGCGCATCTGTGCATGCATCCACACTACGGAGTCACCTAGTGCAG”, the binding signal is reported as 9260 fluorescence intensity (a.u.). For “GTCGAGGCGGCGGCGGCGGGGCGCGGAGTGAGGTGGGTGCCGGAGTCACCTAGTGCAG”, the binding signal was 8640 fluorescence intensity (a.u.). “AGAGATCGGGGTTTGGTTTTTTGGAGGGGAGAGCGGAGTGCGGAGTCACCTAGTGCAG” was tested, and the binding signal was 10200 fluorescence intensity (a.u.).
